# From the OligoGym collection
# Biological target: STX17
# Assay: pooled miR-30 sensor sort-seq; sequence = guide strand
# Conditions: shRNA
# Also: reference of the scale not given here.
row,Sequence,sensor-assay potency score (higher = more potent)
1,TTTGTATCAATTTTCCACCTGT,0.455
2,TTCTTCATCATTAAATTGCTTC,0.0874
3,TTCTGCAGCATTTTGATCTTGA,0.632
4,TTGACATGGTCTGCAATGCTGT,-0.961
5,TAGTATGAAATGCTCCACCAAC,-1.07
6,TTCATCATTAAATTGCTTCTTA,0.611
7,TTCTACACATCTCAAGTCCTTA,0.0253
8,TCAAACTCTGAGAACTAGCTTC,0.0575
9,AATGCTGTCAATCTTCTCCTGC,0.00387
10,TATATCTGAGTCAAACTCTGAG,0.23
11,TACTTCTCAATATTTATCTGGT,0.329
12,TTCTTTAACAGGATCTATCATT,-0.828

# Biological target: STYK1
# Assay: as above
# Conditions: shRNA
row,Sequence,sensor-assay potency score (higher = more potent)
1,TTGAGAATAACACTCTTGGGCT,-0.459
2,TTGAGTTCTTTGTTCTCTGATA,-1.2
3,TTCATGATACTGTACATGGTAT,-0.548
4,TATTCCTTCATTTCATTCCAAA,-1.26
5,TAGAAGAGGCTCTCCACTCTGA,0.202
6,TTGTTCTCTGATAAAAAGCCAC,-1.1
7,TATGTCTTAGCTCAGGATGTGT,-0.84
8,ATAGTAACCAACAAAGTTGGGA,0.0523
9,ATAGTCATCACATCCCGCCGAC,-0.512
10,TTGAGGTCCAGAACGCTGCTGT,0.125
11,ATCCATAGTCATCACATCCCGC,-0.719
12,TTTAATGGCAGCTTCTAGGCGC,0.0946

# Biological target: STYX
# Assay: as above
# Conditions: shRNA
row,Sequence,sensor-assay potency score (higher = more potent)
1,TGTAGTACAGGTAGCTTGCTTT,-0.453
2,TTCTTTCTTGAACATAAGCAAA,-1.59
3,TAGGGTAGGTCCACTCCTCGGC,0.0939
4,TTTCTGTAGTACAGGTAGCTTG,-1
5,TTCTGTAGTACAGGTAGCTTGC,-0.197
6,TAATACAAAATCTTCTTTCTTG,0.259
7,TAGAAATTCACACTCTATGATG,-0.976
8,TAAATATCTAAATAACTGCTGA,-0.29
9,TAGCAGATGAATATGGGCCTAA,-0.352
10,TAAAATTTCCTGCATCTCTCGT,-0.395
11,TTGCTTCAATATTTTGTCGTAT,-0.787
12,TTGCTTTTCATAGCAGATGAAT,-1.47
